Data taken from PubChem BioAssay.
Records with an inconclusive call do not appear. The source made the active and inactive calls.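 The calls were made as follows, unless noted: active = Her2 level under about 52% in both replicate screens, with viability over 70% of control (limit read from the data); inconclusive = Her2 under the limit in one screen only, or viability under 70%; inactive = Her2 level above the set limit.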

Columns and labels:
[1] = Her2 expression decrease, cell viability multiplex – SKBR3 breast tumor cells, AlphaScreen, ATP viability, primary screen (AID 461); settings: SKBR3 Her2 protein level, 18-24 h, measured here: SKBR3 viability, ATP luminescence, at 10 µM;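 as to Her2 level: lower value means less Her2 protein in the cells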;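 as to viability: percent of carrier control wells set as 100% viability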
[2] = target: Receptor tyrosine-protein kinase erbB-2 (Homo sapiens) (UniProt P04626); test: as above; settings: 18-24 h, at 10 µM, stronger effect = lower value
[3] = reduced viability of SK-BR-3 breast cancer cells – cell-based, 24 h, human, pilot screen (AID 572;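 active = viability at or below 10% of carrier control in both of two separate runs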;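 also: compound exposure lasted between 18 and 24 h rather than exactly 24 h; 100% = carrier-treated control wells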); settings: SK-BR-3 viability, CellTiter-Glo luminescence, at 10 µM, stronger effect = lower value
[4] = HUVEC growth inhibition – cell-based, human, primary screen (AID 575;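 active = viability at or below 30% in both replicate assays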;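 also: 100% = median of untreated cell wells with 0.1% DMSO on each plate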); settings: HUVEC proliferation, CellTiter-Glo luminescence, 72 h; at 10 µM; stronger effect = lower value
[5] = H69AR cell proliferation blockers – human, duplicate replicates, primary screen (AID 580;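 active = viability at or under a set limit in both replicates, limit being median viability minus 3 SD, cut at about 48% in these data, passing the limit was not always enough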;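 also: 100% = mean luminescence of untreated wells and 0% = no signal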); settings: H69AR lung tumor cells viability, ATP luminescence, 72 h; at 10 µM; stronger effect = lower value
[6] = MRP1 drug-resistance reversers in H69AR cells – cell-based, doxorubicin co-treatment, pilot screen (AID 601;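 active = viability loss from added drug above about 55%, and viability with drug at most 40%, in both replicates, limit read from the data, passing the limit was not always enough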); settings: CellTiter-Glo, 72 h, at 10 µM; for differential viability (reversal): stronger effect = higher value
[7] = yeast transport mutant growth inhibition pilot in 384-well plates, post-Golgi transport modulator project (AID 636; in the data active = inhibition above about 31%); settings: absorbance 615 nm, about 18 h, stronger effect = higher value
[8] = growth suppression of yeast trafficking mutant, preliminary HTS, modulators of trafficking downstream of Golgi apparatus project, 1536-format plate, OD 615 nm (AID 637; in the data active = inhibition above about 30%); settings: yeast transport mutant growth, absorbance 615 nm, 18 h; stronger effect = higher value
[9] = S. cerevisiae growth inhibition in permissive medium (OD615), pilot counter-assay for S. cerevisiae lifespan shortening project, permissive growth control (AID 705;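 active = growth inhibition above 25% in both replicates, a cutoff set 3 SD above the mean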); settings: OD615, 24 h, at 10 µM, stronger effect = higher value
[10] = S. cerevisiae growth inhibition in restrictive medium, OD615, pilot screen, restrictive growth control, yeast lifespan reduction project (AID 706;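 active = growth inhibition above a set limit, 3 SD over mean compound inhibition, in both replicates, cut at about 43% in these data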;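 also: modified DeaD lifespan yeast strain shifted to restrictive glucose medium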); settings: OD615, 48 h, at 10 µM, stronger effect = higher value
[11] = doxorubicin toxicity protection in MRP-1 cells – H69AR cells, CellTiter-Glo, duplicate, MRP-1 activator project, pilot screen (AID 807;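 active = viability increase at or above a cutoff of the median across tested compounds plus 3 SD, cut at about 8.5% in these data, passing the limit was not always enough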;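 also: compound pretreatment 18-22 h then 72 h combined with doxorubicin; 0% = doxorubicin alone and 100% = vehicle without doxorubicin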); settings: H69AR viability with doxorubicin, CellTiter-Glo luminescence; at 10 µM; stronger effect = higher value
[12] = viability of PTEN-null HCT116 cells – cell-based, HCT116 clonal line, CellTiter-Glo, pilot screen (AID 824;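 active = viability at or below 27.92% in each of two runs, the all-compound median minus 4 SD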;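 also: 0% = 20 µM Hyamine control and 100% = vehicle cell control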); settings: HCT116 PTEN-deleted viability, 60 h, at 10 µM, stronger effect = lower value
[13] = RAM pathway blockade in budding yeast – dse1pr::URA3 reporter, 5-FOA selection, pilot screen (AID 869;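 active = inhibition over a set limit, the all-compound mean plus 3 SD, in both replicate runs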;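 also: 0% = DMSO wells with no growth and 100% = 10 µM 1-NA-PP1 with full growth; RAM network block rescues cells from 5-FOA so hits raise OD615 growth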); settings: S. cerevisiae dse1pr::URA3 5-FOA growth, OD615, 2 d; at 10 µM; stronger effect = higher value; strain carries analog-sensitive mutant Cbk1 kinase
[14] = RAM signaling pathway blockade in yeast – S. cerevisiae, Pdr1DBD-CYC8 efflux-inhibited sensitized strain, primary screen (AID 1298;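 active = RAM network inhibition above 8.4% in each of two replicates, 3 SD over the compound average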;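 also: 0% = DMSO untreated cells without growth and 100% = 10 µM 1-NA-PP1 full growth; higher means more yeast growth rescued from 5-FOA killing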); settings: S. cerevisiae cbk1-as DSE1-URA3 strain, 5-FOA growth OD615, 2 d; at 50 µM; stronger effect = higher value
[15] = viability of HCT116 without oncogenic beta-catenin – human colon tumor cells, pilot screen (AID 823;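 active = cell viability at or below a set limit in both duplicate runs, the limit being the all-compound median minus 4 SD, cut at about 23% in these data, passing the limit was not always enough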;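 also: 0% = wells killed by 20 µM Hyamine and 100% = untreated DMSO cell wells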); settings: HCT116 beta-catenin knockout viability, CellTiter-Glo, 60 h; at 10 µM; stronger effect = lower value
[16] = H69AR cells + 2 uM doxorubicin, measured here: viability with 2 uM doxorubicin, stronger effect = lower value
[17] = H69AR cells, compound alone cytotoxicity

Chain of Receptor tyrosine-protein kinase erbB-2 (Homo sapiens) (P04626 whole entry, looked up): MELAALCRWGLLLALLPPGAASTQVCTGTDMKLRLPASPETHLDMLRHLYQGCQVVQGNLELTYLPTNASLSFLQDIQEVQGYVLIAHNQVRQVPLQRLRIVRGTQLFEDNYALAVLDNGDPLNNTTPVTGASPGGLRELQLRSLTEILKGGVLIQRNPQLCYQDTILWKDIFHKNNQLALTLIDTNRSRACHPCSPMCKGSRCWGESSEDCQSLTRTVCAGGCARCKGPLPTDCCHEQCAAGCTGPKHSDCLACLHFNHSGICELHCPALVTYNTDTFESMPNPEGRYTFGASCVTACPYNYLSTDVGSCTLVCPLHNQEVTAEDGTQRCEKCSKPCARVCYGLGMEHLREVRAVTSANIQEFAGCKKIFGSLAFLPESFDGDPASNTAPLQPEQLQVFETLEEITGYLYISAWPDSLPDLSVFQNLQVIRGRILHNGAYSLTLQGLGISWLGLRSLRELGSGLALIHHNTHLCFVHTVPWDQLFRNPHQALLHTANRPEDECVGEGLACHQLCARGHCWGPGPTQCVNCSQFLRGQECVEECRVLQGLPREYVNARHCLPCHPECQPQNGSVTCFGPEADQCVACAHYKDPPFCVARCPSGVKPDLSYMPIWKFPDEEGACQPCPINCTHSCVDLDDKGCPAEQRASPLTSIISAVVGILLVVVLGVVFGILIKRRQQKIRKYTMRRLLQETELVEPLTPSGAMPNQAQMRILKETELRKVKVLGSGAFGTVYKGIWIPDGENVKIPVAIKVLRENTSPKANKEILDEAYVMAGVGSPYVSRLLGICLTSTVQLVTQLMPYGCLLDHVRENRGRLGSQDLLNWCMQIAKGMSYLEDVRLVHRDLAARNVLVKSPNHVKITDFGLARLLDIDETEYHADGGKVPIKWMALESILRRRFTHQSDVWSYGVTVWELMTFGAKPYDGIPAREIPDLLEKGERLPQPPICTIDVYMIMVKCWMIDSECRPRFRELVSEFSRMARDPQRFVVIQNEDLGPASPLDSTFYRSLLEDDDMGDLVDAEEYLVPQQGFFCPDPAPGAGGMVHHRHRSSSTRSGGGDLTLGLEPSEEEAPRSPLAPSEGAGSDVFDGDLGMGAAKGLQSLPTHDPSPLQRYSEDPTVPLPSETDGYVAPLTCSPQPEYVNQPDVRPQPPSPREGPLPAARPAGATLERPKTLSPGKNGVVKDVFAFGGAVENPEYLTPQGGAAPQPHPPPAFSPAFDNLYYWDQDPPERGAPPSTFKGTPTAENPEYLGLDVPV

CCC(C)(NC(=O)CNC(C)=O)C(=O)NC1CCCCC1 (stereo not given)
97.1%: viability [6, 16]
130%: viability [1]
94%: viability [6, 17]
inactive: Her2 level [2] 108% | viability [3] 130% | viability [4] 105% | viability [5] 94% | differential viability (reversal) ([6]; H69AR cells + 2 uM doxorubicin) -3.05% | inhibition [7] -5.48% | inhibition [8] -9.52% | growth inhibition [9] -15.5% | growth inhibition [10] -3.8% | viability increase [11] -1.92% | viability [12] 97.7% | inhibition [13] 2.88% | RAM network inhibition [14] -0.83%

Cc1noc(C)c1CSc1ccccc1C(=O)N1CCN(c2ccccc2)CC1
inactive: Her2 level [2] 86% | viability [3] 87% | viability [4] 97.8% | viability [5] 82% | differential viability (reversal) ([6]; H69AR cells + 2 uM doxorubicin) -6.2% | inhibition [7] -4.46% | inhibition [8] 5.57% | growth inhibition [9] -11.9% | growth inhibition [10] -20% | viability increase [11] -2.25% | viability [12] 72.3% | inhibition [13] 3.5% | RAM network inhibition [14] 4.4%
82%: viability [6, 17]
88.2%: viability [6, 16]
87%: viability [1]

CCOC(=O)c1cc2c(=O)n3ccccc3nc2n(CC(C)C)c1=NC(=O)c1ccco1
84.5%: viability [1]
7.19%: viability [6, 17]
inactive: Her2 level [2] 83% | viability [3] 84.5% | viability [4] 70.4% | differential viability (reversal) ([6]; H69AR cells + 2 uM doxorubicin) 4.44% | inhibition [7] -2.47% | inhibition [8] -3.33% | growth inhibition [9] 1.45% | growth inhibition [10] 4.24% | viability increase [11] -7.74% | viability [12] 37.7% | inhibition [13] 0.955% | RAM network inhibition [14] 5.64%
2.75%: viability [6, 16]
active: viability [5] 7.19%

Nn1c(Cc2ccccc2F)nnc1SCC(=O)N1CC(=O)Nc2ccccc21
112%: viability [1]
84.1%: viability [6, 17]
86.1%: viability [6, 16]
inactive: Her2 level [2] 94.5% | viability [3] 112% | viability [4] 109% | viability [5] 84.1% | differential viability (reversal) ([6]; H69AR cells + 2 uM doxorubicin) -1.98% | inhibition [7] -2.86% | inhibition [8] -10.7% | growth inhibition [9] -11.9% | growth inhibition [10] -7.2% | viability increase [11] -2.14% | viability [15] 114% | inhibition [13] 2.1% | RAM network inhibition [14] 3.29%

Cn1ccnc1SCC(=O)Nc1ccc2ccccc2c1
96.5%: viability [1]
105%: viability [6, 17]
86.9%: viability [6, 16]
inactive: Her2 level [2] 85.5% | viability [3] 96.5% | viability [4] 91.5% | viability [5] 105% | differential viability (reversal) ([6]; H69AR cells + 2 uM doxorubicin) 17.8% | inhibition [7] -4.38% | inhibition [8] -4.92% | growth inhibition [9] 2.36% | growth inhibition [10] 3.36% | viability increase [11] -2.68% | viability [15] 96.8% | inhibition [13] 1.69% | RAM network inhibition [14] 3.49%

Cc1cccc(Cc2c(C)nc3nc(SCC(=O)NCc4ccco4)nn3c2C)c1
inactive: Her2 level [2] 85.5% | viability [3] 106% | viability [4] 61.8% | differential viability (reversal) ([6]; H69AR cells + 2 uM doxorubicin) -27.8% | inhibition [7] -4.59% | inhibition [8] -0.33% | growth inhibition [9] 2.65% | growth inhibition [10] 21.9% | viability increase [11] -3.35% | viability [12] 81.9% | inhibition [13] 1.14% | RAM network inhibition [14] 4.46%
106%: viability [1]
49.6%: viability [6, 17]
77.4%: viability [6, 16]
active: viability [5] 49.6%

O=C(Nc1nncs1)c1ccccc1NS(=O)(=O)c1cccs1
90.2%: viability [6, 17]
99%: viability [1]
inactive: Her2 level [2] 110% | viability [3] 99% | viability [4] 95.3% | viability [5] 90.2% | differential viability (reversal) ([6]; H69AR cells + 2 uM doxorubicin) -3.62% | inhibition [7] -4.86% | inhibition [8] -11.2% | growth inhibition [9] -20.1% | growth inhibition [10] -10.1% | viability increase [11] -1.16% | viability [15] 102% | inhibition [13] 2.67% | RAM network inhibition [14] 4.37%
93.8%: viability [6, 16]

COc1cccc(CNC(=O)CCS(=O)(=O)c2cccc3nsnc23)c1
106%: viability [1]
inactive: Her2 level [2] 91% | viability [3] 106% | viability [4] 105% | viability [5] 89.6% | differential viability (reversal) ([6]; H69AR cells + 2 uM doxorubicin) -6.93% | inhibition [7] -7.67% | inhibition [8] 0.95% | growth inhibition [9] -8.72% | growth inhibition [10] -10.3% | viability increase [11] -2.45% | viability [12] 97.1% | inhibition [13] 1.32% | RAM network inhibition [14] 0.77%
96.6%: viability [6, 16]
89.6%: viability [6, 17]

CCOC(=O)Cn1nc(-c2ccc(Cl)cc2)cc1N
inactive: Her2 level [2] 116% | viability [3] 78% | viability [4] 91.8% | viability [5] 101% | differential viability (reversal) ([6]; H69AR cells + 2 uM doxorubicin) 18% | inhibition [7] -7.95% | inhibition [8] -0.48% | growth inhibition [9] -8.98% | growth inhibition [10] 2.33% | viability increase [11] 0.37% | viability [15] 102% | inhibition [13] 1.88% | RAM network inhibition [14] 5.56%
101%: viability [6, 17]
78%: viability [1]
83.1%: viability [6, 16]

CC(=O)c1cccc(NC(=O)CCNS(=O)(=O)c2cccc3nsnc23)c1
94.5%: viability [6, 16]
86%: viability [1]
inactive: Her2 level [2] 78% | viability [3] 86% | viability [4] 95.6% | viability [5] 106% | differential viability (reversal) ([6]; H69AR cells + 2 uM doxorubicin) 11.8% | inhibition [7] -6.58% | inhibition [8] 6.19% | growth inhibition [9] -5.2% | growth inhibition [10] -11% | viability increase [11] -2.11% | viability [12] 93.5% | inhibition [13] 1.73% | RAM network inhibition [14] 2%
106%: viability [6, 17]
